Compound activity from PubChem.
In the library only some 2.4% were active in any assay of this set; here they are far more common.
D2 antag = D2 dopamine receptor (human) antagonism | HEK293 TREx D2 cells, calcium flux, dopamine EC80 | inhibition, % at 10 µM | 340,000 compounds, 2% hits; in the data active = inhibition above about 30%; inactive = below that, where a call was filed; note: 0% is about no effect
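Dopamine at EC80 is the agonist stimulus; test compounds precede it by 180 s. Calcium flux read kinetically in a force-coupled, inducible HEK293 T-REx D2 cell line.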
D2 PAM-1 = human D2 receptor positive allosteric modulation; P14416; DiscoveRx D2 beta-arrestin cells, luminescence, 90 min; 100% = 57 uM dopamine signal; potentiation, % (test concentration not listed); 360,000 compounds, 0.23% hits; in the data active = potentiation above about 50%; inconclusive = mostly about 30% to 49%
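D2 cells co-treated with compound plus 50 nM dopamine (EC20) for 90 min at 37 deg C to detect potentiation. Beta-arrestin recruitment was read as enzyme-fragment luminescence after 1 h at ambient temperature. Full response was set by 57 uM dopamine.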
D2 ag-1 = agonists of human D2 dopamine receptor; activation, % at 2 µM; HEK293 T-REx D2 cells, calcium flux agonist mode; 340,000 compounds, 0.53% hits; P14416;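 active = activation over 3 SD above normal in the single-dose calcium agonist read, cut at about 30% in these data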; note: 0% is about no effect
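HEK293 Trex D2 cells, tetracycline-induced, o/n 30 C 5% CO2; no-wash Ca dye, RT 30–90 min; 10-cycle baseline, 23 nl cpd added, kinetic Ca read 180 s; agonist hits = positive Ca response.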
D2 PAM-2 = positively modulates the human D2 dopamine receptor allosterically; P14416; HEK293 T-REx D2, calcium flux, EC20 dopamine potentiation; potentiation, % at 10 µM; 340,000 compounds, 0.34% hits;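 active = potentiation over 3 SD above the plate norm, cut at about 30% in these data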; note: 0% is about no effect
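Calcium flux readout, no-wash dye, 1 read/s. Inducible HEK293 Trex D2 line, overnight 30 C. Compound alone 180 s (agonist flags), then EC20 dopamine, another 180 s to score potentiation.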
D2 ag-2 = agonists of human D2 dopamine receptor (beta-arrestin); P14416; DiscoveRx PathHunter D2 beta-arrestin, luminescence, 90 min; 100% = 57 uM dopamine signal; activation, % (test concentration not listed); 360,000 compounds, 0.084% hits; in the data active = activation above about 40%; inconclusive = between about 15% and that limit
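Agonist mode: compounds alone added to overnight-plated D2 PathHunter cells for 90 min at 37 C, with 57 uM final dopamine (EC100) defining full response. Beta-arrestin recruitment detected by chemiluminescent reagent, read after 1 h at ambient temperature.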
D3 arrestin ag = activates human D3 dopamine receptor beta-arrestin recruitment; shares compounds with D2 ag-1; DiscoveRx D3 beta-arrestin cells, luminescence, 90 min; Potency, µM (titrated, usually from 76.9 µM), inactives show top-dose activation, usual class: activators; 2,300 compounds, 4% hits; AID 720506;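 note: potency is the fitted concentration of half-maximal effect; 100% = dopamine control response; nearly all actives have a fitted effect of over 70% in size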
Target sequence (P35462 whole entry, looked up): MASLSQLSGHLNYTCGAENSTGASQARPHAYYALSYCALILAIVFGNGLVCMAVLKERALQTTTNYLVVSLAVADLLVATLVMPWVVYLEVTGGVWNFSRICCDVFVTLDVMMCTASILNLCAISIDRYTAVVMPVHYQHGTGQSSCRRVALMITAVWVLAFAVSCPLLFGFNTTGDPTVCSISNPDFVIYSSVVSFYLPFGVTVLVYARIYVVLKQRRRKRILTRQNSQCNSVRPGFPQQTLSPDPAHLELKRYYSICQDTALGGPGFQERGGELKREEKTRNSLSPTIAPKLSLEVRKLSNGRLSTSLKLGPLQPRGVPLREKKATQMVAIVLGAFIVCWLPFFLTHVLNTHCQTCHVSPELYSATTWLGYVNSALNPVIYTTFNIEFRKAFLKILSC
D2 ag-3 = D2 receptor agonism, beta-arrestin counterscreen | shares compounds with D2 ag-1 | DiscoveRx PathHunter D2 beta-arrestin, luminescence, 90 min; response scale: percent relative to full dopamine signal | Potency, µM (series often up to 76.9 µM), for the others: at the top dose activation, hits mostly activators | 2,300 compounds, 5.9% hits; note: potency is the fitted concentration of half-maximal effect; % of control where 0% means no effect; nearly all actives have a fitted effect of over 70% in size
Starred values were filed as active, the others as inactive; ? = inconclusive; / = not tested or not shown. Unless noted, calls come from the whole dose curve; as a rule, active = well fitted activation curve with a large enough effect; inconclusive = small, poorly fitted or top-dose-only effect; inactive = flat fitted curve, though single readings scatter.

SMILES	D2 antag	D2 PAM-1	D2 ag-1	D2 PAM-2	D2 ag-2	D3 arrestin ag	D2 ag-3
Cc1cc(C)c(NC(=O)CN2CCN(c3ccccn3)CC2)c(C)c1	21	-4	21	-4	8	4%	9%
Fc1ccc(NC(=S)NC2CC3CCC(C2)N3Cc2ccco2)cc1 (centres undefined)	/	-16	/	/	-3	/	/
Cc1cccc(OCC(=O)Nc2ccc3c(c2)nc(CCN2CCN(c4ccccn4)CC2)n3C)c1	31*	-20	0	-5	10	28µM*	?
Cc1ccn2c(NC3CCCCC3)c(C(C)C)nc2c1	1	-3	0	6	0	/	/
Cn1c(=O)c2cc(S(=O)(=O)NCCC(=O)N3CC=C(c4ccccc4)CC3)ccc2n(C)c1=O	3	-11	3	-20	-2	/	/
Cc1ccc(S(=O)(=O)CCC(=O)OCc2nc(N)nc(Nc3ccccc3C)n2)cc1	-2	?	0	21	-2	/	/
COc1ccc(O)c(CN2CCN(CCCc3ccccc3)C(CCO)C2)c1 (centres undefined)	75*	-2	-3	-20	-1	/	/
O=Cc1c(N2CCCCCC2)nc2ccccn2c1=O	-7	-3	56*	-16	4	-1%	1%
CCS(=O)(=O)c1nc(S(=O)(=O)c2ccc(Cl)cc2)c(NCc2ccc(Cl)cc2)s1	/	/	0	-2	/	/	/
COc1ccc([C@H]2CC(=O)C=C(c3ccc(OC)cc3OC)C2)cc1	4	5	1	0	-1	-7%	-1%
CC(CN1CCN(Cc2ccccc2)CC1)c1ccccc1 (centres undefined)	0	-64	0	1	-4	/	/
COc1ccc(OC)c(NC(=O)CCN2CCN(C)CC2)c1	4	0	1	-3	4	/	/
CCc1nc2ccc(C(=O)N(CC)CCN(C)C)cn2c1N(CC)C(=O)NCCc1ccccc1	/	-11	/	/	-2	/	/
CC(C)CC(=O)N(Cc1ccccc1)S(=O)(=O)c1ccc2c(c1)oc(=O)n2C	/	/	1	7	/	/	/
COc1cccc(CN2CCC(C(=O)N3CCN(c4ccccc4F)CC3)CC2)c1	1	-10	26	-8	2	3%	16%
CN(C(=O)COC(=O)CNC(=O)c1cccs1)c1c(N)n(Cc2ccccc2)c(=O)[nH]c1=O	-12	-1	0	-20	9	/	/
CCOc1ccc(-n2c(=O)c3c(C)c(C)sc3n(CC(=O)c3ccccc3)c2=O)cc1	/	/	1	6	/	/	/
C=CCn1c(-c2ccc(OC)cc2)csc1=Nc1c(C)n(C)n(-c2ccccc2)c1=O	54*	-25	67*	-15	?	-8%	?
O=C(OCc1nnc(-c2ccc([N+](=O)[O-])cc2)o1)C1CCN(C(=O)c2ccc(Cl)cc2)CC1	-3	13	0	1	6	/	/
Cc1ccc(N/C(N)=N/c2nc(C)cc(C)n2)cc1	31*	-27	80*	-34	0	-4%	4%
Cc1ccc(S(=O)(=O)N2[C@@H](c3cccc(Cl)c3)C(C(=O)OC(C)(C)C)=CC[C@H]2c2cccc(Cl)c2)cc1	/	-4	/	/	-4	/	/
Cc1ccccc1-n1nnnc1SCC(=O)c1c(N)n(C)c(=O)n(C)c1=O	18	-2	10	12	1	/	/
CC(=O)N1CCN(C(=O)COC(=O)COc2c(C)cc(C)cc2C)CC1	21	-10	-1	2	0	-5%	-1%
CCCN(CCC)C(=O)Cc1ccc(F)cc1	18	-2	0	0	-3	/	/
O=C(NC1CCCC1)c1ccc2c(c1)N(Cc1ccccc1)CCS2	-6	3	0	-4	2	/	/
SMILES	D2 antag	D2 PAM-1	D2 ag-1	D2 PAM-2	D2 ag-2	D3 arrestin ag	D2 ag-3
O=C(O)c1ccccc1C(=O)N1CC=C(c2ccccc2)CC1	4	-30	29	-18	0	-3%	6%
CCc1ccc(CSc2nc(-c3ccccc3OC)nc3c2Cc2c(CO)cnc(C)c2O3)cc1	/	/	0	1	/	/	/
OC(COc1ccccc1)CN1CCN(c2ncccn2)CC1 (centres undefined)	39*	-8	9	-5	0	15%	10%
COc1ccc(CNC(=O)C2CCC(=O)N(CCCN3CCCC3=O)C2)cc1 (centres undefined)	-2	-27	1	8	-6	/	/
CCCC(c1nnnn1Cc1ccc(OC)cc1)N1CCN(c2ccccc2)CC1 (centres undefined)	8	-5	45*	-10	?	-5%	?
COc1ccccc1CNC(=O)CCCc1nnc2n(CC(C)C)c(=O)c3sccc3n12	/	/	2	-5	/	/	/
CC(=O)c1cccc(NC(=O)C(C)OC(=O)CCn2c(C)csc2=O)c1 (centres undefined)	-11	-7	0	0	-2	-6%	-3%
COc1cccc(CNc2ncnc3ccc(-c4c(C)noc4C)cc23)c1	9	/	0	-1	/	12%	18%
O=C(NCCN1CCN(c2ccccc2)CC1)c1cccc(Br)c1	78*	-2	89*	-33	8	25%	20%
CN(C)c1ccc(NC(=O)CN2C(=O)c3ccccc3Sc3ccc(C(=O)N4CCCC4)cc32)cc1	/	/	0	-2	/	/	/
OCC[C@H]1C[C@H](O)[C@@H](O)[C@@]2(OCCCc3ccccc32)O1	-7	-2	1	0	-3	0%	-4%
O=C(NCc1ccccc1Cl)c1cnc(N2CCCCC2)c2ccccc12	/	/	0	-4	/	/	/
COC(=O)c1c(C(=O)OC)c2ccccn2c1C(=O)c1ccc([N+](=O)[O-])cc1	/	21	/	/	3	/	/
CC1CCCN(CCOCCSc2ccccc2)C1 (centres undefined)	2	-26	-3	-20	-5	/	/
COc1ccccc1N1CCN(C(=O)C(CCSC)NS(=O)(=O)c2ccc3c(c2)oc(=O)n3C)CC1 (centres undefined)	/	/	2	-8	/	/	/
COc1ccccc1N1CCN(CCCCOc2ccc(C)cc2C)CC1	82*	0	62*	-29	10	3%	7%
c1ccc2oc(CCc3nc4ccccc4o3)nc2c1	/	5	/	14	-1	/	/
COCCNC(=O)COc1cc(=O)n(C)c2ccccc12	-18	1	0	2	1	/	/
COC(=O)c1ccc2c(c1)NC(=O)C(N1CCOCC1)S2 (centres undefined)	-1	2	-1	-6	2	/	/
CCOC(=O)c1c(C)n(-c2ccc(C)cc2)c2ccc(OCC(O)CNCC3CCCO3)cc12 (centres undefined)	-4	-19	0	-8	-11	/	/
CN(CCNC(=O)c1ccc(CS(=O)(=O)c2c(Cl)cccc2Cl)o1)CCc1ccccc1	0	-31	31*	-5	-1	3%	8%
